Data published in ChEMBL document CHEMBL1201862, “PubChem BioAssay data set” (2004).
About 4,100 (7.1%) of roughly 58,000 sequences were called active. Cut-off read from the data, not from the text of the source: active = GI50 up to about 1.1 µM and inactive = higher. These entries were drawn from the full list. Potency and affinity values are given separately.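 The compound was tested at five concentrations on cells cultured in 96-well plates, with a 48-hour exposure period. Here, GI50 denotes the concentration required for 50% inhibition of growth.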

Test system: U-251
Test: NCI tumour cell line growth inhibition, 48 h

Substance | GI50
[Bis(aminomethyl)diethylsilane]tetrachloroplatinum(IV), CHEMBL2146203 | 2 µM
[Bis(aminomethyl)pentamethylenesilane]tetrachloropaltinum(IV), CHEMBL2146204 | 2.94 µM
[Bis(aminomethyl)tetramethylenesilane]tetrachloropaltinum(IV), CHEMBL2146189 | 3.59 µM
[Bis(aminomethyl)ethylmethylsilane]tetrachloroplatinum(IV), CHEMBL2146192 | 6.07 µM
CISPLATIN, CHEMBL11359 | 1.92 µM
cis-Bis[[(trimethylsilyl)methyl]amino]tetrachloroplatinum(IV), CHEMBL2146191 | 14.9 µM
[Bis(aminomethyl)dimethylsilane]dichloroplatinum (II), CHEMBL2146201 | 33.5 µM
[Bis(aminomethyl)tetramethylenesilane]dichloropaltinum(II), CHEMBL2146205 | 30.3 µM
[Bis(aminomethyl)dimethylsilane]tetrachloroplatinum(IV), CHEMBL2146190 | 9.42 µM
mu-(1,7-nanodiamine-N,N')bis-(cis-aminedichloroplatimum (II)), CHEMBL2146215 | 10.3 µM
[Bis(aminomethyl)pentamethylenesilane]dichloropaltinum(II), CHEMBL2146202 | 2.93 µM
